Results taken from PubChem BioAssay (NCATS).
Where “and” joins values, the source holds several entries; their conditions need not be identical. Equal entries are not always repeated. Records with an inconclusive call do not appear.

Test: qHTS assay for small molecule agonists of retinoid X receptor alpha signaling (AID 588544)
Settings: HEK293T RXRa-UAS-bla, beta-lactamase reporter, 18 h; 530 nm emission
Excerpt: NIH Chemical Genomics Center [NCGC] U.S. Environmental Protection Agency [EPA] National Institutes of Environmental Health Sciences [NIEHS] National Toxicology Program [NTP] NCGC Assay Overview The Retinoid X receptor (RXR), a nuclear hormone receptor is expressed in liver, spleen, placenta, epidermis, central nervous system. These receptors are able to form homo and heterodimers with other nuclear receptors and due to this heterodimerizing ability, RXR functions as master regulators producing diverse physiological effects. Three subtypes of RXR exist; alpha, beta and gamma. Retinoid X receptor alpha (RXR-alpha) has potential roles in metabolic signaling pathways, skin alopecia, dermal cysts, cardiac development, insulin sensitization etc. Therefore screening environmental chemicals on RXR-alpha signaling can be used for the studies focused on such therapeutic applications.
NCGC Assay Protocol Summary Using a beta-lactamase reporter-gene under control of Retinoid X receptor--alpha (RXR-alpha) response element, a cell-based assay [GeneBLAzer (RXR-alpha -UAS-bla assay developed by Invitrogen] was used to measure RXR-alpha ligands signaling. GeneBLAzer RXR-alpha -UAS-bla HEK293T cells were used with assay medium containing 2% charcoal-stripped FBS. The assay was performed in clear bottom black Greiner 1536-well plates. 9-cis-retinoic acid was used in the screen as the positive control. Library compounds were measured for their ability to stimulate the reporter gene activity. Compounds were screened in a titration series in 1536-well format. The fluorescence intensity (405 nm excitation, 460/530 nm emission) was measured using an EnVision plate reader. Data was normalized relative to 9-cis-retinoic acid control (500 nM, 100%), and DMSO only wells (basal, 0%). Concentration-response titration points for each compound were fitted to the Hill equation yielding concentrations of half-maximal stimulation (EC50) and maximal response (efficacy) values. qHTS protocol for RXR-alpha beta-lactamase assay in agonist mode [Step] [Parameter] [Value] [Description] 1. Reagent; 6 uL; 2500 cells/well 2. Incubation; 37 C for 4 hrs 3. Compounds; 23 nL; 0.59 nM to 92 uM 4. Controls (9-cis-retinoic acid); 23 nL, - One column with dose response, start 38 uM, 1:3 dilutions in duplicates - Final concentrations of 500 nM and 50 nM in two columns 5. Incubation; 37 C for 18 hrs 6. Detection reagent; 1 uL of CCF4-dye 7. Incubation; RT for 2 hrs 8. Detection; Fluorescence; Envision plate reader

Compound	max response
Cc1cc(Cl)ccc1N=CN(C)C	-2.15%
CC(C)(C)OOC(C)(C)CCC(C)(C)OOC(C)(C)C	-2.41%
CCC[CH2][Sn](=[O])[CH2]CCC	-5.73%
FC(F)(F)c1ccc(Cl)cc1	-3.02% and -12.4%
CCOC(=O)Nc1cccc(OC(=O)Nc2ccccc2)c1	2.58%
O=S(=O)(O)C(F)(F)C(F)(F)C(F)(F)C(F)(F)C(F)(F)C(F)(F)F	-12.5% and -11.4%
CCC[CH2][Sn]([CH2]CCC)([O]C(C)=O)[O]C(C)=O	5.61%
CNC(=O)N(C)c1nc2ccccc2s1	-6.4%
CC1=NNC(=O)N(/N=C/c2cccnc2)C1	-7.06%
CCC(CC)Nc1c([N+](=O)[O-])cc(C)c(C)c1[N+](=O)[O-]	4.16%
CCOP(=O)(OCC)Oc1ccc2c(C)c(Cl)c(=O)oc2c1	2.41%
Clc1ccc([C@]2(Cn3cncn3)C[C@H](Br)CO2)c(Cl)c1	-0.873% and 8.46%
O=[As](O)(O)O	-18.2%
CC1(C)C(C(=O)OC(C#N)c2cccc(Oc3ccccc3)c2)C1(C)C (stereo not given)	-5.14%
CC(C)[C@H](C(=O)O[C@H](C#N)c1cccc(Oc2ccccc2)c1)c1ccc(Cl)cc1	-3.66%
COc1ccccc1[N+](=O)[O-]	2.69%
CCOP(=O)(OCC)SCCSCC	-10.7%
O=S1OC[C@@H]2[C@H](CO1)[C@@]1(Cl)C(Cl)=C(Cl)[C@]2(Cl)C1(Cl)Cl (stereo not given in full)	-0.24%
O=[N+]([O-])Nc1nccn1Cc1ccc(Cl)nc1	-15.2%
COC(=O)C(C)Oc1ccc(Oc2ccc(Cl)cc2Cl)cc1 (stereo not given)	20.2%

Compound	max response
CCC[CH2][Sn]([Cl])([CH2]CCC)[CH2]CCC	-0.857%
Cc1c(F)c(F)c(COC(=O)C2C(/C=C(\Cl)C(F)(F)F)C2(C)C)c(F)c1F (stereo not given)	-0.493%
CCCCC(CC)COC(=O)Cl (stereo not given)	-16.3%
CCOP(=O)(OCC)SCSCC	-4.7%
CC(=NC#N)N(C)Cc1ccc(Cl)nc1	-1.69%
FC(F)C(F)(F)OCC(Cn1cncn1)c1ccc(Cl)cc1Cl (stereo not given)	14%
Nc1nc(N)nc(N)n1	-6.58%
C=C(C)C(=O)OCC(CC)CCCC (stereo not given)	-20.3%
CC(C)(C)C(=O)[C@H](Oc1ccc(Cl)cc1)n1cncn1	21.3%
COc1ccc(O)c(C(C)(C)C)c1	-14.4%
N#CN=C1SCCN1Cc1ccc(Cl)nc1	6.15%
COP(=O)(OC)O/C(C)=C/C(=O)N(C)C	-0.0825%
COc1cc(Cl)c(OC)cc1Cl	-12.5%
CCNP(=S)(OC)O/C(C)=C/C(=O)OC(C)C (stereo not given)	-7.51%
COC(=O)c1sccc1S(=O)(=O)NC(=O)Nc1nc(C)nc(OC)n1	-0.622%
Cn1c(-c2ccccc2)cc(-c2ccccc2)[n+]1C	12.1%
CC(C)C(=O)OCC(C)(C)C(OC(=O)C(C)C)C(C)C (stereo not given)	-9.99%
C=CCOC(=O)C(C)(C)OC(=O)c1cc(-n2c(=O)cc(C(F)(F)F)n(C)c2=O)ccc1Cl	-7.31%
CCNc1nc(NC(C)(C)C)nc(SC)n1	-0.223%
O=C=Nc1ccc(Cl)cc1	-14.4%
